This is one part of a sample in which hits are shown more often than they occur.
A1 inh: inhibitors of A1. MEF A1-2A-BIM cells, caspase-Glo luminescence, 3 h; percent of clofoctol signal, DMSO as zero. caspase activation, % (test concentration not listed). 21,000 compounds, 0.51% hits;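 active = most replicate scores above 10, or exactly half above 10 with mean activity above 10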;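 note: effector caspase 3 and 7 activity cleaving a DEVD luciferin substrate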
Numbers without * were called inactive.

Results for C/C=C(\C)C(=O)OC1C(C)=C2C(C1OC(=O)CCCCCCC)C(C)(OC(C)=O)CC(OC(=O)CCC)C1(O)C2OC(=O)C1(C)O (centres undefined) ?
A1 inh: 2

Results for N#CC(c1ccccc1)c1ccccc1 ?
A1 inh: 0

How did CC(C)(C)c1cc(C=C(C#N)C#N)cc(Br)c1O do in these assays?
A1 inh: -1

Results for CN[C@@H]1C[C@@]2(C)O[C@@H]([C@@H]1OC)n1c3ccccc3c3c4c(c5c6ccccc6n2c5c31)C(=O)NC4 ?
A1 inh: 84*

What do the screens show for `CCOC(=O)c1cc(C(C)(C)C)nc(OC(=O)N(C)C)c1C#N`?
A1 inh: 0

How did COc1ccc(C[C@H]2NC[C@H](O)[C@H]2OC(C)=O)cc1 do in these assays?
A1 inh: 13*

Results for C/C1=C/C(=O)O[C@@H]2C[C@@H](CC[C@H](C)/C=C\CC1)O[C@@](O)([C@@H]1CSC(=O)N1)C2 ?
A1 inh: 23*

Results for CCOC(=S)SCc1nc2ccccc2c(=O)n1-c1ccccc1 ?
A1 inh: 0

What do the screens show for `O=C(c1noc2c1COc1ccccc1-2)N1CCC2(CC1)OCCO2`?
A1 inh: -6

How did COC1CC(OC2C(C)OC(OC3C(C)OC(OC4C(C)OC(O[C@H]5CC[C@@]6(C)C(=CC[C@]7(O)C6CC(OC(=O)c6ccccc6)[C@@]6(C)[C@]7(O)CC[C@@]6(O)C(C)=O)C5)CC4OC)CC3OC)CC2OC)OC(C)C1O (some centres undefined) do in these assays?
A1 inh: 0

Results for CC(=O)OC[C@]12C[C@H](O)C(C)=C[C@H]1O[C@@H]1[C@H](O)[C@@H](OC(C)=O)[C@@]2(C)[C@]12CO2 ?
A1 inh: 13*

How did Cc1ccc2[nH]cc(CC(C)N)c2c1 (centres undefined) do in these assays?
A1 inh: 0

Results for Cc1cc(-n2c(=S)[nH]c3ccccc3c2=O)ccc1Br ?
A1 inh: 1

How did C=C1[C@@H](C)[C@H]2[C@H](Cc3ccccc3)NC(=O)[C@]23[C@H](OC(C)=O)C=C[C@](C)(O)C(=O)[C@@H](C)C/C=C/[C@H]3[C@@H]1O do in these assays?
A1 inh: 16*

What do the screens show for `Cn1c(CCN)nc2ccccc21`?
A1 inh: 2

How did CC1(C)C(=O)C=C[C@@]2(C)C1C(=O)C(=O)[C@]1(C)C2CC[C@@]2(C)[C@H](c3ccoc3)C[C@H]3O[C@]321 (some centres undefined) do in these assays?
A1 inh: -1

How did Cc1ccc(S(=O)(=O)N2CCCCC2)cc1C(=O)Oc1cccc2cccnc12 do in these assays?
A1 inh: -1

What do the screens show for `CC(=O)OC1CCC2(C)C(=CCC3C4CCC(=O)C4(C)CCC32)C1` (centres undefined)?
A1 inh: -1

What do the screens show for `CCC(C)[C@H]1C(=O)O[C@H](C(C)C)C(=O)N(C)[C@@H](C(C)CC)C(=O)O[C@H](C(C)C)C(=O)N(C)[C@@H](C(C)CC)C(=O)O[C@H](C(C)C)C(=O)N1C` (some centres undefined)?
A1 inh: 86*

What do the screens show for `C/C=C(\C)[C@H](O)[C@H](C)/C=C(C)/C=C/C/C(C)=C/Cc1[nH]c(OC)c(OC)c(=O)c1C`?
A1 inh: 0

Results for CCN1C[C@]2(C)CC[C@H](OC)[C@@]34C2[C@H](O)C([C@@H]13)[C@@]1(OC)C[C@H](OC)[C@H]2C[C@@H]4[C@@H]1[C@H]2O ?
A1 inh: 0

Results for CO[C@H]1[C@@H](O)[C@@H](C)O[C@@H](O[C@@H]2C=C3C(OC(C)=O)CC4(O)C(CC[C@]5(C)[C@@H](C6=CC(=O)OC6)CC[C@]45O)[C@@]3(C)CC2)[C@@H]1O (some centres undefined) ?
A1 inh: 1

Results for CC[C@H]1CN2CCc3cc(OC)c(OC)cc3[C@@H]2C[C@@H]1C[C@H]1NCCc2cc(O)c(OC)cc21 ?
A1 inh: 19*

How did CC(C)N(C(=O)SCC(Cl)=C(Cl)Cl)C(C)C do in these assays?
A1 inh: 1

What do the screens show for `Cc1cc(OCc2c(F)cccc2Cl)c2c3c(c(=O)oc2c1)CCCC3`?
A1 inh: 1

Results for COc1cc2c(cc1OC)C(C)NCC2 (centres undefined) ?
A1 inh: 0

How did O=C(CCNS(=O)(=O)c1ccccc1)Nc1ccc(Br)cc1C(=O)c1ccccc1 do in these assays?
A1 inh: -1

What do the screens show for `C[C@@H]1O[C@@H](O[C@H]2C[C@@H](O)[C@]3(CO)C4C(CC[C@]3(O)C2)[C@@]2(O)CC[C@H](C3=CC(=O)OC3)[C@@]2(C)C[C@H]4O)[C@H](O)[C@H](O)[C@H]1O` (some centres undefined)?
A1 inh: 1

How did CC1=CC2OC3[C@H](O)C[C@@](C)([C@]34CO4)[C@@]2(CO)[C@H](O)C1=O (some centres undefined) do in these assays?
A1 inh: 3

How did CCOC(=O)C1=NN(c2ccc(C)cc2)C2c3cccc4cccc(c34)C12 (centres undefined) do in these assays?
A1 inh: -1

Results for Cc1[nH]c2ccccc2c1CCNCC(C)(C)C ?
A1 inh: 0

Results for COc1ccc2c(c1OC)CN1CCc3cc4c(cc3C1C2)OCO4 (centres undefined) ?
A1 inh: -1

What do the screens show for `COc1cc2c(cc1O)CCNC2C` (centres undefined)?
A1 inh: -1

Results for COC1CC(O[C@H]2CC[C@@]3(C)C(CCC4C3CC[C@]3(C)C(C5=CC(=O)OC5)CCC43O)C2)OC(C)C1OC1OC(COC2OC(CO)C(O)C(O)C2O)C(O)C(O)C1O (some centres undefined) ?
A1 inh: 0

What do the screens show for `C=CC(C)(C)[C@]12C=C(OC)C(=O)N3/C(=C/c4cnc[nH]4)C(=O)N[C@@]31N(OC)c1ccccc12`?
A1 inh: 0

Source: PubChem BioAssay (Broad Institute)
